Several values for one entry are separate records, joined by “and”; a condition that tells them apart may be missing. Equal entries are not always repeated. Inconclusive results are not listed. Activity calls are given as the source filed them. Rule as the data show it, unless noted: active = response above about 15%; inactive = the rest.
Legend:
[1] = yeast TOR pathway RPL19A-GFP modulators, primary screen, cell-based, S. cerevisiae, multiplex flow cytometry (AID 1862; in the data active = percent of DMSO control GFP below about 86%;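 also: lower values mimic rapamycin by blocking the RPL19A rise seen in DMSO cells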); conditions: S. cerevisiae RPL19A-GFP strain, flow cytometry fluorescence, 3 h; at 10 µM; stronger effect = lower value
[2] = modulators of MEP2-GFP levels in yeast, primary screen, S. cerevisiae, multiplex flow cytometry (AID 1867;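 active = GFP response, as percent of the DMSO control, above the screen-wide mean plus 3 SD, about 139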;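 also: median GFP channel fluorescence of barcode-gated MEP2-GFP cells measured by flow cytometry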); conditions: S. cerevisiae MEP2-GFP strain, 3 h, at 10 µM, stronger effect = higher value, 100% means same as DMSO wells
[3] = modulators of CIT2-GFP expression in yeast, primary screen, S. cerevisiae, GFP fusion, multiplex flow cytometry (AID 1870;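 active = percent response above a set limit, the screen-wide mean plus 3 SD, cut at about 130% in these data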;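 also: barcoded CIT2-GFP strain pooled with four other GFP strains with rapamycin as positive control; median GFP fluorescence per well over plate mean of DMSO wells so 100% = DMSO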); conditions: 3 h, at 10 µM, stronger effect = higher value
[4] = modulators of LAP4-GFP expression in yeast, primary screen, S. cerevisiae, multiplex flow cytometry (AID 1873;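 active = GFP signal, as percent of the solvent control, above the screen mean plus 3 SD, about 149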); conditions: 3 h, at 10 µM, stronger effect = higher value
[5] = modulators of AGP1-GFP expression in yeast TOR pathway, primary screen, cell-based, multiplex flow cytometry, S. cerevisiae (AID 1887;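 active = GFP signal above the screen-wide mean plus 3 SD, that is over about 124.5% of the solvent control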;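 also: AGP1-GFP fusion strain of S. cerevisiae within a five-strain barcoded multiplex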); conditions: 3 h, at 10 µM, stronger effect = higher value
[6] = inhibitors of CD8+ T cell-vesicle binding, pilot screen, LFA-1/ICAM-1 modulator project, MLPCN validation set, flow cytometry (AID 2523;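 active = response below a set limit, under 55% cells CD8-positive and vesicle-bound, and CD8 cells' 90th-percentile brightness under 279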;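 as to vesicle binding response: mean PE anti-B7-1 fluorescence of CD8+ cells relative to row control; 100% = QL9-loaded vesicles with DMSO vehicle in the same plate row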); conditions: 2C mouse CD8+ T cells, at 7 µM, stronger effect = lower value; double positive events: measured here: CD8+/vesicle+ event percentage
[7] = molecular target: Integrin beta-1 (Homo sapiens) + Integrin alpha-4 (Homo sapiens) (UniProt P13612+P05556); experiment: inhibition of HUTS-21 binding to VLA-4, pilot screen, VLA-4 allosteric modulator project, U937 cells, HUTS-21 mAb, flow cytometry, validation set (AID 2674;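 active = inhibition above 50%, about 3 SD of the validation set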;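 also: antibody binding induced by the VLA-4 ligand LDV present at three times its Kd; 0% = LDV ligand with antibody and no compound and 100% = antibody without LDV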); conditions: HUTS-21 LIBS mAb binding, at 6.7 µM, stronger effect = higher value, binding induced by LDV ligand
Sequence of Integrin beta-1 (Homo sapiens) + Integrin alpha-4 (Homo sapiens) (P05556 whole entry, looked up): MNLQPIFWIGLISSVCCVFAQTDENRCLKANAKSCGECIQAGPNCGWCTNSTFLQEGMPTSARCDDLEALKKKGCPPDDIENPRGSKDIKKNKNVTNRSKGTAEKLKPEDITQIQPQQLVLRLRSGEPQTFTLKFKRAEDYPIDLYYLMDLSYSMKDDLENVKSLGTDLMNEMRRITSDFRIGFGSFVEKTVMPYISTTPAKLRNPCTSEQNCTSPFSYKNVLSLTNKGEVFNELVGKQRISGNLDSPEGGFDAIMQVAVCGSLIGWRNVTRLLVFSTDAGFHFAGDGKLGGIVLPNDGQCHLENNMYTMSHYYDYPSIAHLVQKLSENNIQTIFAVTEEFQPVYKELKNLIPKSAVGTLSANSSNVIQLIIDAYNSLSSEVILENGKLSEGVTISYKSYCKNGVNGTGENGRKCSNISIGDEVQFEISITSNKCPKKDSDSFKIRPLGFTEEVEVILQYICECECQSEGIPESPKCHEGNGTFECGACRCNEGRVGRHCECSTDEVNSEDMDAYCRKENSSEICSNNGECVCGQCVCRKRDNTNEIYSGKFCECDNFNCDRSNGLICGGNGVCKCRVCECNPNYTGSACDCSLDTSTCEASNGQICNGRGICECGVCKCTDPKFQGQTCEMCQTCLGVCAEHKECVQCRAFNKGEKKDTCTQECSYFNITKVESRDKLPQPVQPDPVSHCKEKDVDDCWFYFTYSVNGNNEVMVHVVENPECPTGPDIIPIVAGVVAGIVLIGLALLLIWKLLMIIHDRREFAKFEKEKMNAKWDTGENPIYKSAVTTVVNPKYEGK
Sequence of Integrin beta-1 (Homo sapiens) + Integrin alpha-4 (Homo sapiens) (P13612 whole entry, looked up): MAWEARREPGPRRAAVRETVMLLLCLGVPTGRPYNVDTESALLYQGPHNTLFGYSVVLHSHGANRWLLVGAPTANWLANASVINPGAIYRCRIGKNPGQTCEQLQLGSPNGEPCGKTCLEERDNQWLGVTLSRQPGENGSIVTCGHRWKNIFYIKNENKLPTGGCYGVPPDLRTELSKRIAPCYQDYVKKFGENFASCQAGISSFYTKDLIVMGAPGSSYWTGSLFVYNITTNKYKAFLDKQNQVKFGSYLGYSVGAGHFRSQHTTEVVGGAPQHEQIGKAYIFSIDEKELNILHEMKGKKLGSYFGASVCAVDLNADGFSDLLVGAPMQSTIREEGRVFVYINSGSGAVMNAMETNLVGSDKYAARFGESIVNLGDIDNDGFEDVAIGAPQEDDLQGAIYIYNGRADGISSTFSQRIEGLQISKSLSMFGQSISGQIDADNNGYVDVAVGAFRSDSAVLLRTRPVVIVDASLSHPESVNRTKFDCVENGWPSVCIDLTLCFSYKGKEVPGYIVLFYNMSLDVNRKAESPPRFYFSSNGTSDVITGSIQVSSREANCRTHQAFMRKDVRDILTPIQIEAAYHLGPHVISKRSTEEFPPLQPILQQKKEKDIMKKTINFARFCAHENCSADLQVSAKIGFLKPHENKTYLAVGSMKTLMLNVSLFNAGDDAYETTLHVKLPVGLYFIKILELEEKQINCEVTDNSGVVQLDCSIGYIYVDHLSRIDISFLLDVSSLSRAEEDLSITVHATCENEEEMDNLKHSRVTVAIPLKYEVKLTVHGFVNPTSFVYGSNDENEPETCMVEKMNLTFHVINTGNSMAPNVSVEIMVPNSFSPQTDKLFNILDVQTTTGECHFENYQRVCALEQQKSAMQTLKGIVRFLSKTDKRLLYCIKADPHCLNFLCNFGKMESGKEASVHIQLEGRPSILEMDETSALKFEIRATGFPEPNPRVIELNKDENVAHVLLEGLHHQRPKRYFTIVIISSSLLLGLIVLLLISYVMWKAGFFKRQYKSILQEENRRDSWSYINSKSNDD

[8] = superoxide lowering in aged yeast cells, pilot screen, validation compound set (AID 2706;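 active = superoxide response below 65% of plate, a cut near 3 SD across the whole screen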;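 also: yeast exposed to compound for one week at 30 degrees C before staining; 100% = mean of all compound wells on the same plate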); conditions: S. cerevisiae aging, superoxide DHE fluorescence; at 10 µM; stronger effect = lower value
[9] = molecular target: Beta-adrenergic receptor kinase 1 (Homo sapiens) (UniProt P25098); experiment: GRK2 binders displacing RNA aptamer, biochemical, validation, human GRK2, bead flow cytometry (AID 488806;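 active = aptamer binding inhibition above 30%, about 3 SD of noise from non-fluorescent compounds; inactive = inhibition at or below 30%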); conditions: bead-bound GRK2, FAM-aptamer displacement, at 10 µM, stronger effect = higher value
Sequence of Beta-adrenergic receptor kinase 1 (Homo sapiens) (P25098 whole entry, looked up): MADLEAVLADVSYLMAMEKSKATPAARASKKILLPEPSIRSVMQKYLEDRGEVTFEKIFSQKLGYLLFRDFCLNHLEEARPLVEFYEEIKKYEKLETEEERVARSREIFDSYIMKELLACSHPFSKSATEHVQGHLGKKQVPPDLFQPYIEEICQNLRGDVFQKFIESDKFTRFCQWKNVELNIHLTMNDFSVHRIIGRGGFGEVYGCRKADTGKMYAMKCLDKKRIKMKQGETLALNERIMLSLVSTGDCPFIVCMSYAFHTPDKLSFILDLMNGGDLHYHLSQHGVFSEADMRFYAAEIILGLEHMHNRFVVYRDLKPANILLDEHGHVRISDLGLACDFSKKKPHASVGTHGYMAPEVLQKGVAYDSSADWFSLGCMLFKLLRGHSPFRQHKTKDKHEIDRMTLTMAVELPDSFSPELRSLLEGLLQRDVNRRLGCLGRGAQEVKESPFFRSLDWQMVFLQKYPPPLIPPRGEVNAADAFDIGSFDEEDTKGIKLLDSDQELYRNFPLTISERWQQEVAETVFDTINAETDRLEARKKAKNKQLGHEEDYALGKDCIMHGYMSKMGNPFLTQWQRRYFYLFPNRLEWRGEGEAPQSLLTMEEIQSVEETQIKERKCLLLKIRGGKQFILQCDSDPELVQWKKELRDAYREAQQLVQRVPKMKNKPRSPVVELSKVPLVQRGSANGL

[10] = molecular target: Beta-2 adrenergic receptor (Homo sapiens) (UniProt P07550); experiment: beta2AR agonists driving receptor internalization, pilot screen, cell-based, FAP fluorogen, flow cytometry, validation set (AID 504459;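 active = percent response above 42, roughly 3 SD of non-fluorescent test compounds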;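 also: agonist-driven loss of surface beta2AR via internalization measured by FAP dye flow cytometry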); conditions: Am2.2-beta2AR cells, FAP surface receptor flow cytometry; at 10 µM; stronger effect = higher value
Sequence of Beta-2 adrenergic receptor (Homo sapiens) (P07550 whole entry, looked up): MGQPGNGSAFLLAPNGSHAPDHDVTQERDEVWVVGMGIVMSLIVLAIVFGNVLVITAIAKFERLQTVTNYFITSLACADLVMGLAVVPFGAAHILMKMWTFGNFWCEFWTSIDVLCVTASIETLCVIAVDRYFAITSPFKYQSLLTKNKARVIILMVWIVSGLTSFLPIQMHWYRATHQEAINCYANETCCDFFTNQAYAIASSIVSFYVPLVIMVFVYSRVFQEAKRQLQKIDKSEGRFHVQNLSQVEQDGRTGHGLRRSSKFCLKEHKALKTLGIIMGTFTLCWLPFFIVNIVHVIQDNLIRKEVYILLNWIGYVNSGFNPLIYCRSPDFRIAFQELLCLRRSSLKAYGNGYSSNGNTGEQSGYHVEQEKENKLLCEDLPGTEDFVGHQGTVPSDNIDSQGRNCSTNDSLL

[11] = molecular target: AP-2 complex subunit beta (Homo sapiens) (UniProt P63010); experiment: inhibitors of arrestin peptide binding to AP2, pilot screen, biochemical, validation set, GST-AP2 beads, flow cytometry (AID 504541;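 active = inhibition above 54%, about 3 SD of non-fluorescent compounds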;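 also: AP2 carries R879A mutation and is captured from E. coli lysate; bead-bound FITC arrestin peptide fluorescence measuring arrestin peptide binding to AP2; 0% = DMSO wells and 100% = excess unlabeled arrestin peptide control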); conditions: FITC arrestin peptide, at 10 µM, stronger effect = higher value, AP2 beta2 appendage fragment, R879A mutant
Sequence of AP-2 complex subunit beta (Homo sapiens) (P63010 whole entry, looked up, the tested form may be a part, one chain of several): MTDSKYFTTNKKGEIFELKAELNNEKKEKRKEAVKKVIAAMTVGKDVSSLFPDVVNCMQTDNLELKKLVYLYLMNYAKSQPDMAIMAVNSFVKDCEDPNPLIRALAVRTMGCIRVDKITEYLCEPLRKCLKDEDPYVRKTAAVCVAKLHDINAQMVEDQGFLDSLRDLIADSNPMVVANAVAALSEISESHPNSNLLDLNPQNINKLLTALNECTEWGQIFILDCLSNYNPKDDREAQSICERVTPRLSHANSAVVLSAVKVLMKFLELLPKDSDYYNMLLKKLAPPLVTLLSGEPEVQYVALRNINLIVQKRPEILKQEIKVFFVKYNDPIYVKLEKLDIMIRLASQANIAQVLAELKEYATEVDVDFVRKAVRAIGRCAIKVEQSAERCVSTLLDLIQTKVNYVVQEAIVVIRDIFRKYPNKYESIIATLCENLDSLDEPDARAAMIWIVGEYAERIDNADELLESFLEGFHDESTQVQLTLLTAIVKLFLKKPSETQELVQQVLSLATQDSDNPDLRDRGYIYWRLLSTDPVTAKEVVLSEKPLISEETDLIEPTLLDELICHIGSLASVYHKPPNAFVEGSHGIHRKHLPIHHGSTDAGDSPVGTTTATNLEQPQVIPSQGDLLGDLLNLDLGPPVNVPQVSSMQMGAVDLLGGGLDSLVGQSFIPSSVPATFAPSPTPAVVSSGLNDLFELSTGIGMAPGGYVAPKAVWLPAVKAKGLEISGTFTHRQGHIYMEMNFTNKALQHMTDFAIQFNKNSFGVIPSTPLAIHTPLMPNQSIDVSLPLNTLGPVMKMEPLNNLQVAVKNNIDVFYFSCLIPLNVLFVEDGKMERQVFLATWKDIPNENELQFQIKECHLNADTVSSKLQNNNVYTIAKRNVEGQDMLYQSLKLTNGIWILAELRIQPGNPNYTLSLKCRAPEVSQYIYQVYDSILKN

[12] = yeast V-ATPase proton transport modulators, S. cerevisiae, pHLuorin, HTS validation (AID 504600);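 also: plate controls were DMSO for no effect and reference compound for full effect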; conditions: S. cerevisiae pHLuorin cytosolic pH, at 10 µM, stronger effect = higher value
[13] = tested on: anti-desmoglein-3 scFv antibody binding to human DSG3; experiment: inhibitors of anti-DSG3 scFv binding to DSG3, pilot screen, biochemical, validation compound set, bead-based, flow cytometry (AID 588368;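 active = binding below the plate cutoff, the plate median minus 3 SD, with a reading above zero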;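 also: signal is the median channel fluorescence of bead-bound GFP antibody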); conditions: Protein G beads, DSG3-Fc, scFv-GFP binding, at 10 µM, stronger effect = lower value
[14] = inhibitors of fungal efflux pumps CDR1, CDR2, MDR1, pilot screen, validation compound set, multiplex, phenotypic (AID 588506;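 active = efflux inhibition above 0.42, the validation set average plus 4 SD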;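 also: Nile Red retained in cells so higher fluorescence means more efflux inhibition; 0 = negative control wells and 1 = enniatin B 25 µM full block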); conditions: S. cerevisiae pump-expressing triplex, Nile Red efflux flow cytometry; at 10 µM; stronger effect = higher value; the pumps come from Candida albicans
[15] = molecular target: ATP-binding cassette sub-family B member 6 (Homo sapiens) (UniProt Q9NP58); experiment: ABCB6 transporter inhibitors, pilot screen, K562-ABCB6 cells, flow cytometry, validation set (AID 588550;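 active = inhibition above the screen-wide mean plus 3 SD, about 51%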;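 also: 0% = DMSO wells and 100% = benzethonium chloride 70 µM positive control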); conditions: K562-ABCB6 porphyrin accumulation, 1 h, at 10 µM, stronger effect = higher value
Sequence of ATP-binding cassette sub-family B member 6 (Homo sapiens) (Q9NP58 whole entry, looked up): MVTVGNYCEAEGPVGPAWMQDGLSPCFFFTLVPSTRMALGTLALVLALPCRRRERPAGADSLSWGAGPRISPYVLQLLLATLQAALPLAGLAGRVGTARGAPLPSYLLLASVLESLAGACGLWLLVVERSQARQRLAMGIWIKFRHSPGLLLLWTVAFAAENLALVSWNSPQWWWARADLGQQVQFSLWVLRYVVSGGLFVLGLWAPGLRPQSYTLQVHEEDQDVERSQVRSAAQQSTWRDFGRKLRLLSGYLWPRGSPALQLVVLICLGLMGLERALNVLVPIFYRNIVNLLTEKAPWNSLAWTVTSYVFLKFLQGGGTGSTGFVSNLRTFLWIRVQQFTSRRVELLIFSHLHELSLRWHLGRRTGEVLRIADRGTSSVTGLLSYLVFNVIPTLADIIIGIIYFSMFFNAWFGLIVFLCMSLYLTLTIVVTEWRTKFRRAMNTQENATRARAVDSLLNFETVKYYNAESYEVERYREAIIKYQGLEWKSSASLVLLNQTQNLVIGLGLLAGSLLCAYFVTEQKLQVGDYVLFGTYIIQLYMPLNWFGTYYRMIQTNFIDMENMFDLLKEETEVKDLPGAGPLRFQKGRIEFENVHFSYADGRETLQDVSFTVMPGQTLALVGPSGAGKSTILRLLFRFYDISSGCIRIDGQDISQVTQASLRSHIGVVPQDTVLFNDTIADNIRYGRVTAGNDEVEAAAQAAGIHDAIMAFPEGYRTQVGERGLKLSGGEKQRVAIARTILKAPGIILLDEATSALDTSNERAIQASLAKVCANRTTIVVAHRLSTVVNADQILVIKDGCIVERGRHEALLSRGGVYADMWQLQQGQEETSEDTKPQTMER

[16] = promoters of myeloid differentiation in arrested cells, primary screen, cell-based, GFP/MAC1 double positive, flow cytometry, validation set (AID 588685;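 active = differentiation response of at least 50%, scaled between solvent and reference control, from cells with both markers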;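 also: compound exposure lasts four days before antibody staining and flow analysis; 0% = DMSO wells and 100% = 5 µM fulvestrant positive control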); conditions: ER-HoxA9 marrow cells, stronger effect = higher value, normalized: vehicle 0, fulvestrant 100

Structure (SMILES)	percent of DMSO control GFP [1]	GFP response vs DMSO [2]	percent response of DMSO control [3]	GFP response vs DMSO [4]	GFP response, % of DMSO [5]	double positive events [6]	vesicle binding response [6]	inhibition [7]	superoxide response (% of plate) [8]	aptamer binding inhibition [9]	response [10]	inhibition [11]	response [12]	binding (% of control) [13]	efflux inhibition (fraction of control) [14]	inhibition [15]	differentiation response [16]
Cc1[nH]c2ccccc2c1/C=C/c1nc2ccccc2c(=O)n1CCO	102% (inactive)	106% (inactive)	97.7% (inactive)	110% (inactive)	100% (inactive)	59%	200% (inactive)	-15.4% (inactive)	89.8% (inactive)	7% (inactive)	20.6% (inactive)	12.7% (inactive)	-3.06% (inactive)	106% (inactive)	0.33 (inactive)	4% (inactive)	0.8% (inactive)
COc1ccc(Cc2noc(CN(C)CCN3CCc4ccccc4C3)n2)cc1OC	103% (inactive)	105% (inactive)	109% (inactive)	91.4% (inactive)	103% (inactive)	65.2%	232% (inactive)	-8.75% (inactive)	95% (inactive)	6% (inactive)	-6.59% (inactive)	-8.41% (inactive)	0.56% (inactive)	104% (inactive)	-0.1 (inactive)	-12% (inactive)	5.13% (inactive)
CC1(C)Cc2ccccc2-c2nc(-c3ccccc3)oc(=O)c21	102% (inactive)	94.7% (inactive)	96.4% (inactive)	107% (inactive)	112% (inactive)	63.3%	149% (inactive)	2.29% (inactive)	89.6% (inactive)	4% (inactive)	-10.1% (inactive)	-10.6% (inactive)	-7.89% (inactive)	98.8% (inactive)	0.08 (inactive)	7% (inactive)	-0.06% (inactive)
CCN(CC)CC(=O)Nc1c(C)cccc1C	106% (inactive) and 100% (inactive)	109% (inactive) and 94.1% (inactive)	101% (inactive) and 109% (inactive)	105% (inactive) and 98.2% (inactive)	107% (inactive) and 105% (inactive)	65.6% and 64.5%	12800% (inactive)	6.4% (inactive) and 0.94% (inactive)	87.6% (inactive) and 113% (inactive)	5% (inactive) and 0% (inactive)	-4.24% (inactive) and -9.06% (inactive)	-9.42% (inactive) and -7.53% (inactive)	-5.61% (inactive) and -5.05% (inactive)	94.5% (inactive) and 99.9% (inactive)	0.05 (inactive) and -0.1 (inactive)	10% (inactive) and 7% (inactive)	-8.8% (inactive) and -15.2% (inactive)
CN(C(=O)C(Cl)Cl)c1ccc(OC(=O)c2ccco2)cc1	99% (inactive)	105% (inactive)	97.8% (inactive)	98% (inactive)	96.8% (inactive)	59.3%	90.2% (inactive)	-1.49% (inactive)	94% (inactive)	4% (inactive)	5.41% (inactive)	15.3% (inactive)	-0.32% (inactive)	99% (inactive)	-0.04 (inactive)	7% (inactive)	-3.67% (inactive)
CC(C)Oc1ccc(C2CC(=O)N(c3ccc(C(=O)O)cc3)C2=O)cc1 (stereo unspecified)	98.1% (inactive)	97.6% (inactive)	105% (inactive)	137% (inactive)	122% (inactive)	57.7%	178% (inactive)	3.14% (inactive)	135% (inactive)	-4% (inactive)	-19.8% (inactive)	-15% (inactive)	-1.38% (inactive)	105% (inactive)	-0.04 (inactive)	-1% (inactive)	-9.91% (inactive)
CC(C)(Sc1cc(C(C)(C)C)c(O)c(C(C)(C)C)c1)Sc1cc(C(C)(C)C)c(O)c(C(C)(C)C)c1	101% (inactive)	105% (inactive)	107% (inactive)	101% (inactive)	106% (inactive)	60.1%	170% (inactive)	-2.43% (inactive)	90.1% (inactive)	-5% (inactive)	1.22% (inactive)	10.6% (inactive)	-3.38% (inactive)	102% (inactive)	-0.03 (inactive)	21% (inactive)	-17.7% (inactive)
CC(C)[C@H](NC(=O)[C@@H]1CSCN1C(=O)OC(C)(C)C)C(=O)NCC1CCC(C(=O)O)CC1 (stereo partly specified)	99.7% (inactive)	97.4% (inactive)	104% (inactive)	84.6% (inactive)	96.3% (inactive)	64.5%	283% (inactive)	-4.52% (inactive)	82.1% (inactive)	4% (inactive)	-5.23% (inactive)	-2.51% (inactive)	3.84% (inactive)	98.9% (inactive)	0.01 (inactive)	109% (active)	0.8% (inactive)
CC(C)c1ccc(/C=C/C(=O)O)cc1	96.3% (inactive)	105% (inactive)	81.5% (inactive)	161% (active)	83.4% (inactive)	56.5%	218% (inactive)	7.76% (inactive)	99.5% (inactive)	3% (inactive)	3.14% (inactive)	3.59% (inactive)	1.59% (inactive)	94.5% (inactive)	-0.35 (inactive)	4% (inactive)	-2.4% (inactive)
CCNC(=O)C(Cc1ccccc1)NC(=O)OCc1ccccc1 (stereo unspecified)	101% (inactive)	103% (inactive)	99.6% (inactive)	117% (inactive)	106% (inactive)	62.5%	367% (inactive)	19.3% (inactive)	112% (inactive)	2% (inactive)	-19.9% (inactive)	1.34% (inactive)	0.55% (inactive)	108% (inactive)	0 (inactive)	6% (inactive)	-12.9% (inactive)
COc1ccc(C(=O)Nc2ncc3c(n2)CC(C)CC3=O)cc1 (stereo unspecified)	98% (inactive)	105% (inactive)	105% (inactive)	110% (inactive)	104% (inactive)	48.3%	83.7% (inactive)	-12.7% (inactive)	99.5% (inactive)	-2% (inactive)	2.81% (inactive)	61.9% (active)	-6.31% (inactive)	95.3% (inactive)	0.01 (inactive)	15% (inactive)	-7.2% (inactive)
OC(C#CCN1CCCC1)(c1ccccc1)c1cccnc1 (stereo unspecified)	98.9% (inactive)	101% (inactive)	98.3% (inactive)	103% (inactive)	107% (inactive)	60.3%	166% (inactive)	11.7% (inactive)	83.2% (inactive)	6% (inactive)	-14.6% (inactive)	-2.57% (inactive)	1.86% (inactive)	108% (inactive)	-0.09 (inactive)	-14% (inactive)	14.7% (inactive)
CC(=O)OCC(=O)[C@@]1(O)[C@H](C)C[C@H]2[C@@H]3CCC4=CC(=O)C=C[C@]4(C)[C@@]3(F)[C@@H](O)C[C@@]21C	97.2% (inactive)	119% (inactive)	107% (inactive)	80.9% (inactive)	91.7% (inactive)	59.3%	192% (inactive)	12.3% (inactive)	108% (inactive)	-2% (inactive)	-2.19% (inactive)	-11.7% (inactive)	2.51% (inactive)	99.4% (inactive)	-0.35 (inactive)	9% (inactive)	-3.28% (inactive)
CCCCOn1c(C)c(C(C)=O)c2c3no[n+]([O-])c3ccc21	101% (inactive)	105% (inactive)	97.7% (inactive)	120% (inactive)	99.4% (inactive)	59.8%	246% (inactive)	-12.7% (inactive)	106% (inactive)	0% (inactive)	25.4% (inactive)	-10.5% (inactive)	5.1% (inactive)	94.3% (inactive)	-0.1 (inactive)	7% (inactive)	74.4% (active)
CNc1c2c(nn1C)CCCC2	104% (inactive)	97.7% (inactive)	106% (inactive)	97% (inactive)	106% (inactive)	62.2%	126% (inactive)	1.59% (inactive)	115% (inactive)	5% (inactive)	1.87% (inactive)	-17.3% (inactive)	-7.05% (inactive)	101% (inactive)	-0.19 (inactive)	-3% (inactive)	-3.11% (inactive)
CN(C)C(=O)CCCCCCCCC(=O)N(C)C	90.6% (inactive)	146% (active)	107% (inactive)	79.2% (inactive)	93.3% (inactive)	64.1%	194% (inactive)	7.43% (inactive)	81.8% (inactive)	5% (inactive)	3.92% (inactive)	12.9% (inactive)	-5.22% (inactive)	101% (inactive)	0.16 (inactive)	6% (inactive)	1.64% (inactive)
CC(=O)c1cccc2c(O)c(C3=Nc4ccccc4C3=O)[nH]c12	88% (inactive)	118% (inactive)	114% (inactive)	85.3% (inactive)	90.8% (inactive)	69.7%	202% (inactive)	-29.4% (inactive)	129% (inactive)	4% (inactive)	-1.02% (inactive)	-5.62% (inactive)	0.43% (inactive)	103% (inactive)	0.23 (inactive)	9% (inactive)	4.91% (inactive)
C[C@H](CCC(=O)O)[C@H]1CC[C@H]2[C@@H]3C(=O)C[C@@H]4CC(=O)CC[C@]4(C)[C@H]3CC(=O)[C@]12C	99.3% (inactive)	105% (inactive)	101% (inactive)	120% (inactive)	119% (inactive)	57.7%	220% (inactive)	22.7% (inactive)	95.4% (inactive)	4% (inactive)	-23.4% (inactive)	10.1% (inactive)	-2.4% (inactive)	109% (inactive)	-0.09 (inactive)	0% (inactive)	-11.9% (inactive)

Reference: PubChem BioAssay
